# Measurements reported in the supplement of paper PMC10981050.
# Where a name gives a salt, the structure may show the parent alone.
# Tested on: OCI-AML2
# Experiment: cell viability relative to vehicle control; higher = less cytotoxic
# Conditions: 10 µM; SRSF2 genotype: P95H/wt
# Summary of the method: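 CRISPR-edited SRSF2 P95 mutant and isogenic wild-type clones of four leukaemia lines were screened against Selleck bioactive, kinase and epigenetic probe libraries, with identity-inconsistent compounds removed. Compounds were acoustically dispensed into 384-well plates at a single 10 µM dose, with 2000 cells in 50 µL medium per well. After 48 h, supernatant was removed and CellTiter-Glo luminescence was read. Viability was expressed as percent of the on-plate DMSO vehicle control, analysed in Genedata Screener.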
row,SMILES,cell viability
1,O=C(CCc1ccc(O)cc1)c1c(O)cc(O[C@@H]2O[C@H](CO)[C@@H](O)[C@H](O)[C@H]2O)cc1O [Trilobatin],92.6%
2,CC(C)n1nc(-c2ccc3oc(N)nc3c2)c2c(N)ncnc21,6.33%
3,COc1ccc(COc2ccc(Cc3cnc(N)nc3N)cc2OC)cc1,66%
4,COc1cc(O)c(C(=O)Nc2nc(C(=O)NCCN(C(C)C)C(C)C)cs2)cc1OC [Acotiamide hydrochloride],97.1%
5,CC(=O)N1C[C@H](O)C[C@H]1C(=O)O [Oxaceprol],94.3%
6,C/C=C(/C)C(=O)O[C@H]1[C@@H](OC(=O)CC(C)C)c2c(ccc3ccc(=O)oc23)OC1(C)C [Praeruptorin E],25.6%
7,CC(C)[C@H](O)C(=O)N[C@@H](C)C(=O)N[C@@H]1C(=O)N(C)CCc2ccccc21,101%
8,O=C(O)C1=CO[C@@H](O[C@@H]2O[C@H](CO)[C@@H](O)[C@H](O)[C@H]2O)[C@@H]2C(CO)=CC[C@H]12 [Geniposidic acid],90.8%
9,NC(=O)[C@@H]1CC[C@@H]2CN1C(=O)N2OS(=O)(=O)O [Avibactam sodium],102%
10,Oc1cc(O)c2c(c1)OC(c1ccc(O)c(O)c1)C(OC1(c3ccc(O)c(O)c3)Oc3cc(O)cc(O)c3C(O)C1O)C2 (stereo not given) [Proanthocyanidins],92.6%
11,CC(=O)OCC(=O)[C@@]1(O)[C@H](C)C[C@H]2[C@@H]3CCC4=CC(=O)C=C[C@]4(C)[C@@]3(F)[C@@H](O)C[C@@]21C [Dexamethasone acetate],106%
12,CCNC1(C(N)=O)CCN(c2ncnc3c2nc(-c2ccccc2Cl)n3-c2ccc(Cl)cc2)CC1,88.2%
13,COc1cc(Cc2cnc(N)nc2N)cc(OC)c1OC [Trimethoprim],101%
14,CCOC(=O)CC(=O)N1CCSC1COc1ccccc1OC (stereo not given) [Moguisteine],105%
15,O=C(O)C=CCCCCCCCO [Royal jelly acid],110%
16,COc1cc2c(cc1O)CC[n+]1cc3c(OC)c(OC)ccc3cc1-2 [Jatrorrhizine chloride],93.5%
17,CC(C)(C)S(=O)(=O)c1ccc2nccc(Nc3n[nH]c4ccc(F)cc34)c2c1,88.9%
18,Nc1c(Br)cc(Br)cc1CN[C@H]1CC[C@H](O)CC1 [Ambroxol HCl],104%

row,SMILES,cell viability
1,CN(C)CCCCC(=O)Nc1ccc(NC(=S)NC(=O)c2ccc(C(C)(C)C)cc2)cc1 [Tenovin-6],1.27%
2,Nc1nc2n[nH]nc2c(=O)[nH]1 [Azaguanine-8],70.9%
3,OCCOCCN1CCN(C(c2ccccc2)c2ccc(Cl)cc2)CC1 (stereo not given) [Hydroxyzine 2HCl],95.4%
4,c1cc2c(c3c1C[C@H]1c4cc5c(cc4CCN1C3)OCO5)OCO2 [Stylopine hydrochloride],92.8%
5,COc1c(-c2ccc3cc(NS(C)(=O)=O)ccc3c2)cc(-n2ccc(=O)[nH]c2=O)cc1C(C)(C)C [S5402 Dasabuvir(ABT-333).cdx],90.5%
6,OC[C@H]1O[C@@H](n2cnc3c(O)nc(O)nc32)[C@H](O)[C@@H]1O [Xanthosine],93.2%
7,CCOc1ccccc1N=Nc1c(C)[nH]n(-c2nc(-c3ccccc3)cs2)c1=O,108%
8,Cc1ccc([C@@H]2O[C@H](CO)[C@@H](O)[C@H](O)[C@H]2O)cc1Cc1ccc(-c2ccc(F)cc2)s1 [Canagliflozin],102%
9,O=S1(=O)CCN(CN2CCS(=O)(=O)NC2)CN1 [Taurolidine],123%
10,CC(=O)OCC(=O)[C@@]1(O)CC[C@H]2[C@@H]3CCC4=CC(=O)CC[C@]4(C)[C@@]3(F)[C@@H](O)C[C@@]21C [Fludrocortisone acetate],113%
11,CCCCC(CC)COC(=O)C=Cc1ccc(OC)cc1 (stereo not given) [Octinoxate],90.2%
12,NC(=O)c1ccc(-c2nc(-c3ccc4c(c3)OCCO4)c(-c3ccccn3)[nH]2)cc1,99.6%
13,Cc1cc(-c2cc(C)c(NCCCS(=O)(=O)O)c(C)c2)cc(C)c1N,99.9%
14,Cc1cn(-c2cc(NC(=O)c3ccc(C)c(Nc4nccc(-c5cnccn5)n4)c3)cc(C(F)(F)F)c2)cn1 [Radotinib],103%
15,O=c1c2ccccc2oc2ccccc12 [Xanthone (Genicide)],93.1%
16,Nc1nc2c(ncn2COCCO)c(=O)[nH]1 [Acyclovir (Aciclovir)],105%
17,CC(=O)O[C@]1(C(C)=O)CC[C@H]2[C@@H]3C[C@H](C)C4=CC(=O)CC[C@]4(C)[C@H]3CC[C@@]21C [Medroxyprogesterone acetate],98.5%
